SARS PLpro yeast = qHTS of Yeast-based Assay for SARS-CoV PLP. S. cerevisiae expressing SARS-CoV PLpro, growth rescue. Potency, µM (highest dose often 32.9 µM), without a hit: at the top dose activity, positive = growth rescue, usual class: activators. 330,000 compounds, 0.19% hits; calls by dose curve; also: 0% is about no effect; nearly all actives have a fitted effect of over 55% in size
Pf growth 48h = Primary qHTS for delayed death inhibitors of the malarial parasite plastid, 48 hour incubation | P. falciparum luciferase growth in erythrocytes, 48 h | Potency, µM (highest dose often 28.7 µM), inactives show at the highest dose activity change, negative = inhibition, hits mostly inhibitors | 310,000 compounds, 5.9% hits | AID 504832, 2011; also: % is scaled to controls: 0 for no effect and ±100 for the full control effect
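First compound was added to culture medium, then infected red cells at 0.1% parasitemia and 2% hematocrit (final). After incubation at 37 C under 5% CO2, luciferase detection reagent was dispensed and light output recorded.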
Sm TGR inh = qHTS Assay for the Inhibitors of Schistosoma Mansoni Peroxiredoxins; Schistosoma mansoni thioredoxin glutathione reductase (TGR), Q962Y6; purified TGR, DTNB reduction, TNB absorbance 405 nm; Potency, µM (top dose mostly 114 µM), for inactives: at the top dose activity change, negative = inhibition, most hits filed as inhibitors; 360,000 compounds, 3% hits; also: % is scaled to controls: 0 for no effect and ±100 for the full control effect; nearly all actives have a fitted effect of over 60% in size
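First, TGR (20 nM dispensed) and NADPH were mixed with compound. Second, a 15 min room-temperature incubation followed. Third, further NADPH and then DTNB were added to start the reaction. Finally, TNB absorbance was monitored kinetically.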
Pf growth 96h = Primary qHTS for delayed death inhibitors of the malarial parasite plastid, 96 hour incubation; Potency, µM (doses to about 28.7 µM), inactives show at the highest dose activity change, negative = inhibition, hits mostly inhibitors; 320,000 compounds, 6.9% hits; P. falciparum luciferase reporter growth, 96 h; also: % is scaled to controls: 0 for no effect and ±100 for the full control effect
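Readout is luminescence from an integrated firefly luciferase in P. falciparum. Red cells, 2% hematocrit and 0.05% parasitemia final, were cultured with compound through two parasite generations (96 hours) at 37 C, 5% CO2.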
Starred values were filed as active, the others as inactive; ? = inconclusive; nt = no result given. Compounds with a hit are over-represented: about 12% of the library has one in this group of screens. Unless noted, calls follow the shape of the dose curve; as a rule, active = well fitted curve in the direction sought with a large enough effect; inconclusive = small, poorly fitted or top-dose-only effect, or another doubt; inactive = no such curve, though single readings can be large; an effect the other way counts as inactive or inconclusive. Potency is read from the fitted curve at half-maximal effect.

SMILES	SARS PLpro yeast	Pf growth 48h	Sm TGR inh	Pf growth 96h
CCN(CC(=O)Nc1ccc(S(=O)(=O)N2CCCC2)cc1)CC(=O)Nc1ccccc1C(F)(F)F	3.2%	nt	nt	nt
O=[N+]([O-])c1cc([As](=O)(O)c2ccc(O)c([N+](=O)[O-])c2)ccc1O	-1.1%	4.65µM*	14.1µM*	2.94µM*
N=c1c(C(=O)NCc2ccccc2)cc2c(=O)n3ccccc3nc2n1CCCN1CCOCC1	3.5%	5.86µM*	-2.4%	-14.1%
CC1CCCCC1NC(=O)/C(C#N)=C/c1ccccc1F (stereo unspecified)	-87.8%	?	-8.6%	11.7µM*
O=C(NNC(=S)NCc1ccco1)c1ccc(S(=O)(=O)N2CCOCC2)cc1	1.4%	-0.9%	0.0%	?
CC(C)Oc1cc(-n2c(=S)[nH]c3ccccc3c2=O)c(Cl)cc1Cl	-7.5%	5.86µM*	10.3%	4.65µM*
Cc1cc(C)n(-c2ccc(NC(=O)C3CCCCN3C(=O)c3ccoc3)cc2)n1 (stereo unspecified)	-0.3%	-5.0%	-27.2%	9.28µM*
COc1ccc(OCc2nn3c(-c4ccco4)nnc3s2)cc1	-3.2%	-27.8%	?	nt
N#Cc1ccccc1OCC(=O)Nc1ccc2c(c1)OCCO2	-3.0%	211.0%	3.3%	93.1%
Cc1c(F)cccc1NC(=O)CCCCCC1NC(=O)NC1C (stereo unspecified)	-0.3%	-8.8%	7.9%	-17.1%
O=C1/C(=C/c2ccc(O)c(O)c2)SC(=S)N1Nc1ccccc1	5.4%	?	-25.1%	147.0%
CCCCCC(=O)Nc1cc(S(=O)(=O)N2CCOCC2)ccc1N1CCCCC1	-6.8%	?	3.3%	?
COc1ccc(COC(=O)C2=C(C)NC(=O)NC2c2ccc(F)cc2)cc1 (stereo unspecified)	9.6%	?	0.3%	2.94µM*
C/C(=N\NC(=O)c1ccc2c(c1)OCO2)c1cccnc1	-0.7%	18.2%	-18.9%	-7.3%
Cc1cc(C=O)c(C)n1-c1ccc(N2CCOCC2)cc1	-16.6%	126.6%	-4.6%	?
COc1ccc(Oc2c(C)oc3cc(OC(=O)N(C)C)ccc3c2=O)cc1	0.2%	-23.3%	22.4µM*	23.6%
CC(=O)Nc1cc(-c2nn3c(C)nnc3s2)ccc1C	20.6%	nt	3.2%	2.9%
CC(C)(CC(=O)N1CCN(c2ccc(Cl)cc2)CC1)CC1=NS(=O)(=O)c2ccccc2N1	7.4%	9.28µM*	-26.1%	102.4%
O=C(Cn1c(=O)n(Cc2ccccc2)c(=O)c2sc3ccccc3c21)Nc1ccc(F)cc1	nt	nt	-1.0%	nt
CCC(=O)Nc1cc(-c2nn3c(C)nnc3s2)ccc1C	1.1%	18.2%	3.0%	7.0%
CCCCCn1c(=O)c(C(=O)Nc2ccccc2N)c(O)c2ccccc21	-10.0%	4.15µM*	2.8%	334.1%
C/C(CC(=O)Nc1ccc(N(C)C)cc1)=N\NC(=O)c1ccccc1O	-5.0%	?	44.7µM*	3.4%
COc1cccc(NC(=O)c2nnn(CCc3ccccc3)c2N)c1	-2.2%	nt	0.2%	-1.8%
CCCCCOc1ccc(CSC(=N)N)cc1[N+](=O)[O-]	1.9%	?	6.6%	0.465µM*
CCOc1ccc(-n2c(N)c(C(=O)NCc3ccco3)c3nc4ccccc4nc32)cc1	-1.7%	nt	50.1µM*	-60.5%
SMILES	SARS PLpro yeast	Pf growth 48h	Sm TGR inh	Pf growth 96h
Nc1ccc2ncccc2c1N	-10.9%	?	-15.6%	?
CC(O)/C=C/C1OC(=O)CC1Nc1ccc(C=O)cc1 (stereo unspecified)	0.6%	41.5%	-3.0%	7.38µM*
CCOC(=O)c1cc(-c2ccccc2)n(-c2cccc(C(=O)NC(C)CC)c2)c1C (stereo unspecified)	nt	nt	14.3%	nt
Cc1ccc(C)c(NS(=O)(=O)c2ccc3c(c2)NC(=O)CCS3)c1	-5.9%	-16.9%	1.9%	9.28µM*
CC(C)(C)c1ccc(C(=O)NC(=S)Nc2ccc(N3CCOCC3)cc2)cc1	?	?	-6.6%	11.7µM*
CCOC(=O)C1CCN(C(=O)CC(C)S(=O)(=O)c2ccc3c(c2)NC(=O)CO3)CC1 (stereo unspecified)	-1.1%	-7.6%	-3.7%	?
CC(C)(C)n1nnnc1C(c1cccnc1)N1CCN(c2ccccc2)CC1 (stereo unspecified)	-22.9%	?	4.5%	-16.9%
CC(C)n1ncc2c(C(=O)NCC(=O)Nc3ccccc3Br)cc(C3CC3)nc21	-1.3%	?	-6.6%	?
CCOC(=O)c1c(-c2ccc(C)cc2)csc1NC(=O)c1cc(=O)c2ccc(C)cc2o1	nt	nt	-0.3%	nt
CCCN1CCC(=O)N([C@H](CSc2ccc(OC)cc2)Cc2ccccc2)CC1	4.2%	10.4µM*	20µM*	2.94µM*
COc1cc(OC)c(NC(=O)C(Cc2ccccc2)NS(=O)(=O)c2cccc3nsnc23)cc1Cl (stereo unspecified)	nt	nt	8.8%	nt
Cc1cccc(Cn2cccc2CNS(=O)(=O)c2ccc(C)c(C)c2)c1	nt	nt	-5.4%	nt
COc1ccc(OC)c(C2Nc3nc4ccccc4n3C(C)=C2C(=O)Nc2ccc(C)cc2C)c1 (stereo unspecified)	8.7%	7.38µM*	1.4%	nt
CCCN(C(=O)CCc1nc(-c2ccc(OC)cc2)no1)c1ccccc1F	nt	nt	4.1%	nt
CCC(CC)COC(=O)C1=C(C)NC(=O)NC1c1ccc2c(c1)OCO2 (stereo unspecified)	12.9%	29.0%	0.1%	0.928µM*
O=C(CSc1cn(Cc2ccccc2)c2ccccc12)NCc1ccc(F)cc1	-2.5%	?	11.1%	9.28µM*
Cc1cc(C)cc(NC(=O)COc2ccc3c(C)c(Cc4ccccc4)c(=O)oc3c2)c1	1.2%	8.28µM*	-14.9%	?
Cc1ccc(S(=O)(=O)NC(C(=O)OCC(=O)NC2CCS(=O)(=O)C2)C(C)C)cc1 (stereo unspecified)	7.9%	14.3%	4.0%	10.4µM*
CCN(CC)CCCNc1nc2ccccc2c2nc(-c3ccncc3)nn12	1.3%	6.57µM*	9.2%	4.15µM*
COc1ccccc1/C=C1/SC(=O)N(CCC(=O)Nc2ccc(S(=O)(=O)Nc3nccs3)cc2)C1=O	2.4%	-21.4%	-10.6%	13.1µM*
O=C1CC(N2CCN(c3ccccn3)CC2)C(=O)N1CC(c1ccccc1)c1ccccc1 (stereo unspecified)	-113.3%	?	7.08µM*	?
COc1ccc(-c2cc(=O)oc3cc(OCC(=O)N4C[C@H]5C[C@@H](C4)c4cccc(=O)n4C5)ccc23)cc1	12.5%	?	-8.9%	?
CC(C)CSc1oc(-c2ccco2)nc1S(=O)(=O)c1ccccc1	-7.1%	-25.4%	44.7µM*	-2.5%
Cc1cc(C)c(NC(=O)/C(=C/c2ccccc2)c2ccccc2)c(C)c1	-39.3%	4.15µM*	-18.9%	14.2%
CCN1C(=O)/C(=C2/C=Cc3cc(C)ccc3N2CC)N(C)C1=S	-8.2%	?	8.7%	8.28µM*

High-throughput results from PubChem BioAssay.
